# Where “and” joins values, the source holds several entries; their conditions need not be identical. Equal values may be shown once. Screen size: about 5,500 compounds; about 2,000 (36%) were called active. Roughly 18% stayed inconclusive and do not appear here. Some of the results follow. Values without a mark were called inactive. Rule as the data show it: active = normalized growth mostly below about 0.91 (no sharp cut-off); inconclusive = no clear call, values can overlap the other calls; inactive = mostly above about 0.92.
# Test: chemical genetic growth profiling, strain panel (AID 1159580);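 also: tested at 20 µM; growth read once vehicle control cultures reached saturation at 30 °C; 1 = growth at the plate median or of vehicle wells; lower values mean less growth of the strain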
# Settings: S. cerevisiae deletion strains, growth OD
smiles,measurement,setting,value
CC(NCCc1ccc(O)cc1)C(O)c1ccc(O)cc1 (centres undefined),normalized growth,"locus YAL021C, strain ccr4, stronger effect = lower value",0.997
same,normalized growth,"locus YAL026C, strain drs2, stronger effect = lower value",0.504 (active)
same,normalized growth,"locus YAL030W, strain snc1, stronger effect = lower value",1.01
same,normalized growth,"locus YBL061C, strain skt5, stronger effect = lower value",0.991
same,normalized growth,"locus YBR009C, strain hhf1, stronger effect = lower value",1.04
same,normalized growth,"locus YBR021W, strain FUR4, stronger effect = lower value",0.962
same,normalized growth,"locus YBR023C, strain chs3, stronger effect = lower value",0.989
same,normalized growth,"locus YBR171W, strain sec66, stronger effect = lower value",0.994
same,normalized growth,"locus YBR229C, strain ROT2, stronger effect = lower value",0.988
same,normalized growth,"locus YBR231C, strain swc5, stronger effect = lower value",1.01
same,normalized growth,"locus YBR279W, strain paf1, stronger effect = lower value",0.978
same,normalized growth,"locus YCL011C, strain gbp2, stronger effect = lower value",0.991
same,normalized growth,"locus YCL016C, strain dcc1, stronger effect = lower value",0.968
same,normalized growth,"locus YCL029C, strain bik1, stronger effect = lower value",0.977
same,normalized growth,"locus YCL061C, strain MRC1, stronger effect = lower value",0.999
same,normalized growth,"locus YCL069W, strain vba3, stronger effect = lower value",0.973
same,normalized growth,"locus YCR088W, strain abp1, stronger effect = lower value",0.997
same,normalized growth,"locus YDL005C, strain med2, stronger effect = lower value",0.983
same,normalized growth,"locus YDL035C, strain GPR1, stronger effect = lower value",0.982
same,normalized growth,"locus YDL040C, strain nat1, stronger effect = lower value",0.99
same,normalized growth,"locus YDL074C, strain BRE1, stronger effect = lower value",0.999
same,normalized growth,"locus YDL101C, strain DUN1, stronger effect = lower value",0.985
same,normalized growth,"locus YDL134C, strain PPH21, stronger effect = lower value",0.977
same,normalized growth,"locus YDL185W, strain tfp1, stronger effect = lower value",0.979
same,normalized growth,"locus YDL192W, strain arf1, stronger effect = lower value",0.982
same,normalized growth,"locus YDR001C, strain nth1, stronger effect = lower value",0.998
same,normalized growth,"locus YDR069C, strain doa4, stronger effect = lower value",1.01
same,normalized growth,"locus YDR101C, strain arx1, stronger effect = lower value",0.997
same,normalized growth,"locus YDR137W, strain rgp1, stronger effect = lower value",0.982
same,normalized growth,"locus YDR150W, strain NUM1, stronger effect = lower value",0.994
same,normalized growth,"locus YDR159W, strain sac3, stronger effect = lower value",1
same,normalized growth,"locus YDR162C, strain NBP2, stronger effect = lower value",0.984
same,normalized growth,"locus YDR195W, strain ref2",0.99
same,normalized growth,"locus YDR297W, strain sur2, stronger effect = lower value",1.01
same,normalized growth,"locus YDR318W, strain mcm21, stronger effect = lower value",0.986
same,normalized growth,"locus YDR334W, strain swr1, stronger effect = lower value",0.984
same,normalized growth,"locus YDR335W, strain msn5, stronger effect = lower value",0.952
same,normalized growth,"locus YDR388W, stronger effect = lower value",0.981
same,normalized growth,"locus YDR392W, strain spt3, stronger effect = lower value",0.189 (active)
same,normalized growth,"locus YDR502C, strain sam2, stronger effect = lower value",0.983
same,normalized growth,"locus YEL003W, strain gim4, stronger effect = lower value",0.999
same,normalized growth,"locus YEL037C, strain rad23, stronger effect = lower value",0.954
same,normalized growth,"locus YEL061C, strain CIN8 (second series), stronger effect = lower value",0.989
same,normalized growth,"locus YEL061C, strain CIN8, stronger effect = lower value",0.993
same,normalized growth,"locus YER015W, strain faa2, stronger effect = lower value",0.995
same,normalized growth,"locus YER016W, strain bim1, stronger effect = lower value",0.984
same,normalized growth,"locus YER110C, stronger effect = lower value",0.977
same,normalized growth,"locus YER111C, strain swi4, stronger effect = lower value",0.979
same,normalized growth,"locus YER155C, strain BEM2 (second series), stronger effect = lower value",0.948
same,normalized growth,"locus YER155C, strain BEM2, stronger effect = lower value",0.983
same,normalized growth,"locus YER167W, strain BCK2, stronger effect = lower value",0.983
same,normalized growth,"locus YFR010W, strain ubp6, stronger effect = lower value",0.922
same,normalized growth,"locus YGL078C, strain dbp3, stronger effect = lower value",0.984
same,normalized growth,"locus YGL086W, strain mad1, stronger effect = lower value",0.987
same,normalized growth,"locus YGL167C, strain pmr1, stronger effect = lower value",0.997
same,normalized growth,"locus YGL173C, strain kem1, stronger effect = lower value",1.02
same,normalized growth,"locus YGL227W, strain vid30, stronger effect = lower value",0.993
same,normalized growth,"locus YGL240W, strain doc1, stronger effect = lower value",1.02
same,normalized growth,"locus YGL248W, strain PDE1, stronger effect = lower value",0.996
same,normalized growth,"locus YGL253W, strain hxk2, stronger effect = lower value",0.766 (active)
same,normalized growth,"locus YGR078C, strain PAC10, stronger effect = lower value",1
same,normalized growth,"locus YGR135W, strain pre9, stronger effect = lower value",0.972
same,normalized growth,"locus YGR229C, strain SMI1, stronger effect = lower value",0.989
same,normalized growth,"locus YGR252W, strain gcn5, stronger effect = lower value",0.946
same,normalized growth,"locus YHR013C, strain ard1, stronger effect = lower value",0.953
same,normalized growth,"locus YHR027C, strain rpn1, stronger effect = lower value",1.01
same,normalized growth,"locus YHR030C, strain SLT2, stronger effect = lower value",0.986 and 1
same,normalized growth,"locus YHR079C, strain IRE1 (second series), stronger effect = lower value",0.979
same,normalized growth,"locus YHR079C, strain IRE1, stronger effect = lower value",1.01
same,normalized growth,"locus YHR094C, strain hxt1, stronger effect = lower value",0.978
same,normalized growth,"locus YHR129C, strain ARP1, stronger effect = lower value",0.986
same,normalized growth,"locus YHR142W, strain chs7, stronger effect = lower value",0.812 (active)
same,normalized growth,"locus YHR200W, strain rpn10, stronger effect = lower value",0.985
same,normalized growth,"locus YIL066C, strain RNR3, stronger effect = lower value",0.99
same,normalized growth,"locus YIL073C, strain SPO22, stronger effect = lower value",0.946
same,normalized growth,"locus YIL125W, strain kgd1, stronger effect = lower value",0.99
same,normalized growth,"locus YIR030C, strain dcg1, stronger effect = lower value",0.983
same,normalized growth,"locus YJL092W, strain hpr5, stronger effect = lower value",0.973
same,normalized growth,"locus YJL095W, strain BCK1 (second series), stronger effect = lower value",0.998
same,normalized growth,"locus YJL095W, strain BCK1, stronger effect = lower value",1.03 and 1.02
same,normalized growth,"locus YJL115W, strain asf1, stronger effect = lower value",0.975
same,normalized growth,"locus YJL129C, strain trk1, stronger effect = lower value",0.973
same,normalized growth,"locus YJL134W, strain LCB3, stronger effect = lower value",0.99
same,normalized growth,"locus YJL154C, strain vps35, stronger effect = lower value",0.983
same,normalized growth,"locus YJL164C, strain tpk1, stronger effect = lower value",0.987
same,normalized growth,"locus YJL166W, strain qcr8, stronger effect = lower value",1.03
same,normalized growth,"locus YJL168C, strain set2, stronger effect = lower value",0.983
same,normalized growth,"locus YJL187C, strain SWE1 (second series), stronger effect = lower value",1
same,normalized growth,"locus YJL187C, strain SWE1, stronger effect = lower value",0.998
